Assay outcomes as filed in PubChem BioAssay.
D1 allo mod: D1 dopamine receptor (human) allosteric modulation | P21728 | HEK293 D1, CRE-luciferase, dopamine EC30 potentiation; actives deviate in either direction | B-score at 10 µM | actives 5.9% (n = 58,000) | AID 641;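 active = luminescence count or its row- and column-corrected plate score outside the 99.7% band of the plate's sample wells, on either side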
Target sequence (P21728 whole entry, looked up): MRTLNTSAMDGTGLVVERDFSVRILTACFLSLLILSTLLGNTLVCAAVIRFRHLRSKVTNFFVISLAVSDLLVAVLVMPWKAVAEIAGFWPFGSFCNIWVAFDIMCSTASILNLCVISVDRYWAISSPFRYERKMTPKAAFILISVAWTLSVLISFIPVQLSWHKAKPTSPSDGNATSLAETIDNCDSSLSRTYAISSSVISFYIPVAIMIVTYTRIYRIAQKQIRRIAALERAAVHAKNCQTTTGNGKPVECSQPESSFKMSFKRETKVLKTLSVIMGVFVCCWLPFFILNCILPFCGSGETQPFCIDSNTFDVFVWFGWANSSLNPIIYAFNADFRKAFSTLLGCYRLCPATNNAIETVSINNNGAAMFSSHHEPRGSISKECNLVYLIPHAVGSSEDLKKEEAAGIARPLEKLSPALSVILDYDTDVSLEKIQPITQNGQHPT
PostGolgi ctrl: inhibits growth of the yeast control strain; AID 738; actives 5% (n = 98,000); efflux-deficient yeast background strain, growth absorbance A615, 16 h; inhibition, % at 10 µM
DAT uptake mod: human DAT dopamine uptake with cocaine, either direction. Q01959. B-score at 10 µM. AID 449768. actives 1.3% (n = 110,000). LLC-PK1 hDAT cells, [14C]-dopamine uptake with cocaine IC80; actives deviate in either direction;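 active = Z score or B-score, a plate-position-corrected score, falls beyond the plate's 99.7% confidence bounds, in either direction; inactive = both scores lie inside the 99.7% bounds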;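 note: scored against the spread of the other compound wells on the same plate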
PostGolgi yeast: growth inhibition of a yeast mutant, post-Golgi transport screen | post-Golgi transport phenotypic cell assay | inhibition, % at 10 µM | actives 0.9% (n = 98,000);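 note: yeast cells grown in 1536-well plates; yeast grown about 18 h at 30C before absorbance read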
PLAP act: human PLAP activation | activation fold at 20 µM | AID 696 | actives 1.2% (n = 96,000) | purified PLAP enzyme, luminescent substrate read-out; active compounds read high | P05187; in the data active = activation fold above about 2
Cav3 T inh: blocks human Cav3.2 T-type calcium channel; O95180; Cav3.2-expressing cells, Fluo-4 calcium fluorescence FDSS; active compounds read low; B-score at 10 µM; actives 4% (n = 100,000); AID 449739;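 active = single-dose well whose peak fluorescence ratio is a statistical outlier from its plate by either plate-standardised score or position-corrected B-score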
* = called active by the depositor; / = not tested or not shown. In the library only some 12% were active in any assay of this set; here they are far more common. Cut-off read from the data, not from the text of the source, unless noted: active = inhibition above about 30%; inactive = the rest.

SMILES	D1 allo mod	PostGolgi ctrl	DAT uptake mod	PostGolgi yeast	PLAP act	Cav3 T inh
CCN1CCN(C(=O)C2CCN(C(=O)c3cc4sccc4n3CC)CC2)CC1	1.1	-11	0.63	-9	1.6	0.064
Cc1nn(Cc2cccc(F)c2)c(C)c1NC(=O)c1ccc(COc2ccccc2Cl)cc1	/	25	0.22	-16	2*	-4.6*
Cn1c(Cn2c(=O)sc3ccccc32)nnc1SCC(=O)NC1CCCC1	0.023	11	7.6*	0	/	0.38
C=CCNC(=O)c1cccc(C(F)(F)F)c1	/	30	-0.82	3	1.1	0.029
NNc1ncnc2c1cnn2-c1ccccc1	/	0	-1.3	17	1.3	2.5
Nc1nc(-c2ccc(Br)s2)c(Br)s1	1.9	51*	-0.27	-1	1	0.67
Cn1nc(-c2ccccc2)c(C(=O)Nc2ccc(Cl)cc2)c1Cl	/	39*	0.75	10	0.9	0.16
Cc1ccc(N2C(=O)C(c3c(C)[nH]n(-c4ccccc4)c3=O)(C(F)(F)F)C3=C2CC(C)(C)CC3=O)cc1 (stereo not drawn)	/	-10	-5.1*	5	1.6	1.1
O=C(NCc1ccc2c(c1)OCO2)C1CC(c2cccc(Br)c2)=NO1 (stereo not drawn)	/	9	-0.41	2	0.8	-9.1*
Cc1ccc(C(C)NC(=O)c2c(C)noc2C)cc1C (stereo not drawn)	-1.5	12	-0.14	4	1	-3.8*
CCn1cc(C(=O)NCC2CCCO2)c(=O)c2cc(S(=O)(=O)N3CCC(C)CC3)ccc21 (stereo not drawn)	-4.8*	10	0.84	-12	1.4	1.6
CCN(CC)C(=O)CC(c1ccc(N(C)C)cc1)c1c(O)cc(OC)cc1OC (stereo not drawn)	/	/	1.1	/	/	0.19
CCOC(=O)Nc1ccc2c(C)cc(=O)oc2c1	0.4	33*	1.7	0	1	0.24
COCCSc1ccccc1C(=O)Nc1cc(C)on1	0.072	1	0.013	-10	1.1	1.1
O=S(=O)(c1cccc(S(=O)(=O)N2CCC(Cc3ccccc3)CC2)c1)N1CCOCC1	0.056	13	0.67	-6	/	-5.9*
CCc1ccccc1NC(=O)CSc1nc2n[nH]c(C)c2c(=N)n1-c1cccc(OC)c1	/	/	1.8	/	/	-1.9
COc1cc(-c2nc3ccccn3c2/N=C/c2ccccc2)ccc1O	/	8	0.00094	2	0.9	/
O=C(O)c1ccc(-c2noc(-c3ccc(F)cc3)n2)cc1	/	/	0.35	/	/	0.46
CC1CCCN(c2nc3ccccc3nc2C(C#N)S(=O)(=O)c2cccs2)C1 (stereo not drawn)	/	16	-0.52	-3	1.4	-5.9*
COc1ccc(NC(=O)c2nc3nccc(C)n3n2)cn1	/	1	-0.23	-14	1.3	-0.25
CCCNC(=O)c1ccc(SC)cc1OC	-0.26	18	0.058	-8	0.9	/
Cc1cccc(N2C(=O)CC(N(C(=O)c3ccco3)c3cccc(C)c3)C2=O)c1 (stereo not drawn)	-0.35	/	-0.75	/	/	0.19
CCOC(=O)C1CCN(C(=O)c2cnn3c(C)cc(C)nc23)CC1	0.19	7	-0.57	4	1.1	0.4
N#Cc1cccc(-c2cn(S(=O)(=O)c3ccc(Cl)cc3)nc2N)c1	-0.65	31*	-0.06	-7	1	0.79
O=C(CSc1nnc(Cc2ccccc2)o1)Nc1ccc(Br)cn1	-0.53	11	-0.17	-9	0.9	-0.12
SMILES	D1 allo mod	PostGolgi ctrl	DAT uptake mod	PostGolgi yeast	PLAP act	Cav3 T inh
Cc1nc2cc(CC(=O)O)ccc2o1	/	14	-0.97	0	0.8	0.83
CN(C(=O)CSc1nc(-c2ccccc2)cn1N)C(c1ccccc1)c1ccccc1	/	47*	0.61	-12	1.6	-6.5*
CCc1ccc(-c2nc(CN3CCC(C(=O)NCCN(CC)c4ccccc4)CC3)c(C)o2)cc1	-1.4	23	-0.22	-2	1.6	-7.5*
CC(C)CC(c1nnnn1CCc1ccccc1)N1CCN(C(=O)c2ccco2)CC1 (stereo not drawn)	0.041	30*	0.98	2	1.6	0.087
COc1ccc(C2=Nn3c(nnc3-c3ccccn3)SC2)cc1OC	/	25	-0.25	-2	1.2	-2.1
O=C(CSc1nnc(-c2ccco2)n1Cc1ccccc1)NCc1ccccc1	/	/	0.27	/	/	-0.34
Fc1ccc(CN2CCCCCCC2)cc1	/	5	-0.6	9	0.7	-0.87
COc1ccc(-c2noc(CCC(=O)NCCCN3CCC(C)CC3)n2)cc1	0.28	-4	-1.8	6	1	0.8
C#Cc1ccc([C@H]2C=C(C(=O)O)O[C@@H](OCCCCO)C2)cc1	/	/	-0.029	/	/	-0.35
CC(C)N(O)C(=O)NC(C)(C)C	-0.46	-4	0.55	4	0.9	/
Cc1ccccc1-c1nc(S(=O)(=O)c2ccc(Cl)cc2)c(NCCN2CCOCC2)o1	/	22	1.9*	7	1.6	-2.1
CCOC(=O)C(C(=O)OCC)C(C(=O)OCC)N1CCOCC1 (stereo not drawn)	/	5	0.053	4	1.4	2.1
CCC(C)NC(=O)C1CCC(=O)N(c2ccc3c(c2)OCO3)C1c1ccc(OC)cc1 (stereo not drawn)	-0.11	28	-0.052	3	1.4	-0.56
CCCCn1c(N2CCC(Cc3ccccc3)CC2)nc2c1c(=O)[nH]c(=O)n2C	/	63*	0.99	7	0.9	/
CCOc1ccccc1C(=O)Nc1cc(OC)ccc1OC	0.81	47*	0.00086	1	0.9	-1.3
Cc1ccc(C)n1CCN1CCN(CC(=O)Nc2ccc(S(N)(=O)=O)cc2)CC1	0.0013	37*	0.66	-2	1.3	-0.055
Cc1cc(C)cc(C(=O)/C=C2\NC(=O)CS2)c1	-1.8*	-2	-0.62	-4	1.1	-0.39
N#Cc1ccc(C(=O)NCC(c2ccco2)N2CCCCC2)cc1 (stereo not drawn)	/	-3	2*	4	1	0.66
O=C1CSC(c2cn(-c3ccccc3)nc2-c2cc3ccccc3o2)N1Cc1ccccc1 (stereo not drawn)	/	11	/	4	1.2	/
O=C(O)CCc1ccc(-c2ccc(Cl)cc2)n1CCC(=O)O	/	1	0.37	-25	0.9	/
COc1ccc(NC(=O)CSc2nnc(Cc3ccccc3)o2)c(OC)c1	0.37	11	-0.73	0	2.3*	-0.5
O=C(CCCOc1ccc(Cl)cc1Cl)N1CCCc2ccccc21	/	48*	0.072	-7	1.3	-1.6
COC(=O)c1sc(Nc2ccccc2)nc1C	0.11	24	0.67	-3	1.1	-0.19
